High-throughput results (PubChem)
The list is not random: actives were taken first. Their share in the collection is about 12%.
SARS PLpro yeast = blocks SARS-CoV papain-like protease in a yeast assay; 0.19% of 330,000 active; Potency, µM (highest dose often 32.9 µM), for inactives: at the top dose activity, positive = growth rescue, most hits filed as activators; S. cerevisiae expressing SARS-CoV PLpro, growth rescue; calls by dose curve; further: 0% is about no effect; nearly all actives have a fitted effect of over 55% in size
Sm TGR inh = inhibitors of Schistosoma mansoni thioredoxin glutathione reductase | purified TGR, DTNB reduction, TNB absorbance 405 nm | Potency, µM (highest dose often 114 µM), for the others: at the top dose activity change, negative = inhibition, actives largely listed as inhibitors | 3% of 360,000 active | AID 485364; further: on the % scale 0 is the no-effect control and ±100 the full control effect; nearly all actives have a fitted effect of over 60% in size
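Kinetic colorimetric format: TGR-catalysed, NADPH-driven DTNB reduction monitored via TNB absorbance. Enzyme dispensed at 20 nM; compound exposure 15 min at room temperature before reaction start.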
Pf growth 48h = P. falciparum growth inhibition at 48 hours (one generation); P. falciparum luciferase growth in erythrocytes, 48 h; Potency, µM (top dose mostly 28.7 µM), without a hit: at the top dose activity change, negative = inhibition, hits mostly inhibitors; 5.9% of 310,000 active; AID 504832; further: on the % scale 0 is the no-effect control and ±100 the full control effect
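Erythrocytes infected with P. falciparum carrying an integrated firefly luciferase reporter (2% hematocrit, 0.1% parasitemia final) were exposed to compounds in RPMI 1640 with 0.5% Albumax at 37 C, 5% CO2. Growth inhibition was scored as reduced luminescence.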
Pf growth 96h = P. falciparum growth inhibition at 96 hour, primary screen for plastid delayed-death inhibitors. 6.9% of 320,000 active. Potency, µM (top dose mostly 28.7 µM), without a hit: at the highest dose activity change, negative = inhibition, usual class: inhibitors. P. falciparum luciferase reporter growth, 96 h; further: on the % scale 0 is the no-effect control and ±100 the full control effect
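Two parasite generations (96 h, 37 C, 5% CO2) of compound exposure in infected erythrocytes (0.05% parasitemia, 2% hematocrit). Luciferase-reporter P. falciparum; decreased luminescence indicates inhibited growth, aimed at apicoplast-acting delayed death.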
An asterisk follows results filed as active. Unless noted, the call rests on the fitted dose curve; in most records, active means well fitted curve in the direction sought with a large enough effect; inconclusive means small, poorly fitted or top-dose-only effect, or another doubt; inactive means no such curve, though single readings can be large; an effect the other way counts as inactive or inconclusive. Potency means the concentration at half of the fitted maximal effect.

What do the screens show for `O=C(C1=C(O)C(=O)N(CCN2CCOCC2)C1c1ccc(Cl)cc1)c1cc2ccccc2o1` (stereo unspecified)?
SARS PLpro yeast: 0%; Sm TGR inh: 28µM*; Pf growth 48h: inconclusive; Pf growth 96h: inconclusive

What do the screens show for `COc1ccc(CCNC(=O)CCCn2c(=O)c3cccn3c3cccnc32)c(OC)c1OC`?
SARS PLpro yeast: 4%; Sm TGR inh: -4%; Pf growth 48h: inconclusive; Pf growth 96h: 13µM*

What do the screens show for `CCOc1ccc(S(=O)(=O)Nc2cccc(C(=O)NCC(c3ccco3)N3CCCC3)c2)cc1` (stereo unspecified)?
SARS PLpro yeast: -1%; Sm TGR inh: -30%; Pf growth 48h: inconclusive; Pf growth 96h: inconclusive

What do the screens show for `COc1ccc(C(C)=O)cc1CSc1nnc(-c2ccncc2)o1`?
SARS PLpro yeast: -2%; Sm TGR inh: -29%; Pf growth 48h: inconclusive; Pf growth 96h: 4.1µM*

How did CCOC(=O)C1CCCN(c2c(Nc3cc(C)cc(C)c3)c(=O)c2=O)C1 (stereo unspecified) do in these assays?
SARS PLpro yeast: 18%; Sm TGR inh: -3%; Pf growth 96h: 9.3µM*

What do the screens show for `Cc1cc2nnn(-c3nnc(-c4ccccc4)c4ccccc34)c2cc1C`?
SARS PLpro yeast: 2%; Sm TGR inh: 12%; Pf growth 48h: inconclusive; Pf growth 96h: 8.3µM*

What do the screens show for `COc1ccc(CNc2ncnc3c2[nH]c2ccccc23)cc1`?
SARS PLpro yeast: -4%; Sm TGR inh: 2%; Pf growth 48h: 2.3µM*; Pf growth 96h: 1.7µM*

What do the screens show for `Cn1c(=O)n(Cc2ccco2)c(=N)c2c3c(sc21)CCC3`?
Sm TGR inh: inconclusive; Pf growth 48h: 14%

Results for O=C(NC1CCSc2ccccc21)c1cc(S(=O)(=O)N2CCOCC2)ccc1Cl (stereo unspecified) ?
SARS PLpro yeast: 2%; Sm TGR inh: -2%; Pf growth 48h: inconclusive; Pf growth 96h: -8%

Results for COCCNC(=O)C(c1ccc(C)cc1)N(C(=O)CCC(=O)Nc1ccccn1)c1ccc(F)cc1 (stereo unspecified) ?
SARS PLpro yeast: -1%; Sm TGR inh: 1%; Pf growth 48h: 0%; Pf growth 96h: -14%

What do the screens show for `Cc1[nH][nH]c(=O)c1C(c1ccc(-c2ccc(Cl)c(Cl)c2)o1)c1c(C)[nH][nH]c1=O`?
SARS PLpro yeast: -5%; Sm TGR inh: 40µM*; Pf growth 96h: 0%

How did C=CCNC(=O)/C(=C\c1ccco1)NC(=O)c1ccco1 do in these assays?
SARS PLpro yeast: -2%; Sm TGR inh: -3%; Pf growth 48h: 2%; Pf growth 96h: 14%

What do the screens show for `O=C(NCCc1c[nH]c2ccccc12)c1ccccc1`?
SARS PLpro yeast: -2%; Sm TGR inh: 8%; Pf growth 48h: 13%; Pf growth 96h: 97%

What do the screens show for `O=C(/C=C/c1ccc(F)cc1)N1CCN(c2ncccn2)CC1`?
SARS PLpro yeast: 6%; Sm TGR inh: 2%; Pf growth 48h: -6%; Pf growth 96h: -15%

How did O=C(NN=C1CCN(Cc2ccccc2)CC1)c1cc(Br)ccc1O do in these assays?
SARS PLpro yeast: -9%; Sm TGR inh: -30%; Pf growth 48h: 45%; Pf growth 96h: 1.9µM*

What do the screens show for `COc1cccc2cc(C(=O)C3=C(O)C(=O)N(CCN4CCOCC4)C3c3ccc(C)o3)oc12` (stereo unspecified)?
SARS PLpro yeast: -12%; Sm TGR inh: 28µM*; Pf growth 48h: -14%; Pf growth 96h: -9%

What do the screens show for `COc1ccc(OC)c(NS(=O)(=O)c2ccc(-c3cc(C)no3)s2)c1`?
Sm TGR inh: -6%

What do the screens show for `O=C(Nc1ccc(S(=O)(=O)N2CCOCC2)cc1)c1ccc([N+](=O)[O-])o1`?
SARS PLpro yeast: -2%; Sm TGR inh: 28µM*; Pf growth 48h: 10µM*; Pf growth 96h: inconclusive

How did C[C@H](NC(=O)c1cc2c([nH]c3ccccc32)c(-c2ccccc2)n1)C(=O)O do in these assays?
SARS PLpro yeast: -1%; Sm TGR inh: 1%; Pf growth 48h: inconclusive; Pf growth 96h: inconclusive

Results for CCN(c1ccccc1)S(=O)(=O)c1ccc(C(=O)N(C)CCc2ccc(OC)c(OC)c2)cc1 ?
SARS PLpro yeast: 7%; Sm TGR inh: -4%; Pf growth 48h: inconclusive; Pf growth 96h: inconclusive

What do the screens show for `CCOC(=O)C1CCN(C(=O)c2sc3nc(-c4ccccc4)cn3c2C)CC1`?
SARS PLpro yeast: -1%; Sm TGR inh: 6%

Results for COc1cccc(NC2=C(C#N)C(=O)NC(c3cccc(OC)c3O)S2)c1 (stereo unspecified) ?
SARS PLpro yeast: 0%; Sm TGR inh: 7.9µM*; Pf growth 48h: 7%; Pf growth 96h: inconclusive

What do the screens show for `CCN(CC)CCNC(=O)C1c2ccccc2Oc2ccccc21`?
SARS PLpro yeast: 0%; Sm TGR inh: 5%; Pf growth 48h: 16%; Pf growth 96h: -50%

What do the screens show for `CC(C)N1CCC(N2CCN(C3CCCC3)CC2CCO)CC1` (stereo unspecified)?
SARS PLpro yeast: 0%; Pf growth 48h: -14%; Pf growth 96h: 13µM*

How did CCn1cnc2c1c(=O)n(CC(=O)Nc1ccc(C(N)=O)cc1)c(=O)n2Cc1ccccc1 do in these assays?
SARS PLpro yeast: 6%; Sm TGR inh: -11%; Pf growth 48h: inconclusive; Pf growth 96h: 13µM*

Results for COc1ccccc1OCCn1c(=O)sc2ccccc21 ?
SARS PLpro yeast: -4%; Sm TGR inh: -4%; Pf growth 48h: -2%; Pf growth 96h: 57%

How did O=C(Nc1nn[nH]n1)c1cc(-c2ccc(Cl)c(Cl)c2Cl)nc2ccccc12 do in these assays?
SARS PLpro yeast: 0%; Sm TGR inh: 1%; Pf growth 48h: -4%; Pf growth 96h: 2.3µM*

What do the screens show for `CCc1cccc(CC)c1-n1c(SCc2cc(=O)n3ccsc3n2)nnc1-c1cccnc1`?
SARS PLpro yeast: 5%; Sm TGR inh: -29%; Pf growth 48h: 15µM*; Pf growth 96h: 10µM*

Results for O=C(Nc1ccc(Oc2ccccc2)cc1)c1ccc(F)c(S(=O)(=O)N2CCN(c3ccccc3F)CC2)c1 ?
Sm TGR inh: 0%

Results for COc1ccc(S(=O)(=O)NCC(c2cccs2)N2CCc3ccccc3C2)cc1 (stereo unspecified) ?
SARS PLpro yeast: -13%; Sm TGR inh: -1%; Pf growth 48h: -24%; Pf growth 96h: 6%

What do the screens show for `Cc1sc2ncnc(SCC(=O)N3CCN(C(=O)c4ccco4)CC3)c2c1C`?
SARS PLpro yeast: 3%; Sm TGR inh: -24%; Pf growth 96h: 0%

How did CN(C)C(CNC(=O)c1ccc(-c2ccccc2)cc1)c1ccccc1 (stereo unspecified) do in these assays?
SARS PLpro yeast: 1%; Sm TGR inh: -3%; Pf growth 48h: inconclusive; Pf growth 96h: inconclusive

How did COc1ccc2c(c1)c1c(c(=O)n(-c3ccc(C)cc3)c(=O)n1CC(=O)NCc1ccc(C)cc1)n2C do in these assays?
Sm TGR inh: -3%

How did Nc1c(C(=O)Nc2ccccc2F)sc2nc(-c3ccco3)ccc12 do in these assays?
SARS PLpro yeast: 0%; Sm TGR inh: 2.8µM*; Pf growth 48h: 110%; Pf growth 96h: 224%

Results for Cc1ccc(-n2nnc(-c3nc(-c4cccs4)no3)c2N)cc1C ?
Sm TGR inh: -10%
